This is a sample that favours compounds with a hit; in the whole collection about 10% have one here.
hNpr1 antagonist: human Npr1 receptor antagonism; AID 1347048; HEK293 hNpr1 GloSensor cGMP, ANP-stimulated luminescence; Potency, µM (doses to about 46.3 µM), for the others: at the top dose activity change, negative = inhibition, usual class: inhibitors; 1.6% of 76,000 active; calls by dose curve; also: nearly all actives have a fitted effect of over 60% in size
Target sequence (P16066 whole entry, looked up): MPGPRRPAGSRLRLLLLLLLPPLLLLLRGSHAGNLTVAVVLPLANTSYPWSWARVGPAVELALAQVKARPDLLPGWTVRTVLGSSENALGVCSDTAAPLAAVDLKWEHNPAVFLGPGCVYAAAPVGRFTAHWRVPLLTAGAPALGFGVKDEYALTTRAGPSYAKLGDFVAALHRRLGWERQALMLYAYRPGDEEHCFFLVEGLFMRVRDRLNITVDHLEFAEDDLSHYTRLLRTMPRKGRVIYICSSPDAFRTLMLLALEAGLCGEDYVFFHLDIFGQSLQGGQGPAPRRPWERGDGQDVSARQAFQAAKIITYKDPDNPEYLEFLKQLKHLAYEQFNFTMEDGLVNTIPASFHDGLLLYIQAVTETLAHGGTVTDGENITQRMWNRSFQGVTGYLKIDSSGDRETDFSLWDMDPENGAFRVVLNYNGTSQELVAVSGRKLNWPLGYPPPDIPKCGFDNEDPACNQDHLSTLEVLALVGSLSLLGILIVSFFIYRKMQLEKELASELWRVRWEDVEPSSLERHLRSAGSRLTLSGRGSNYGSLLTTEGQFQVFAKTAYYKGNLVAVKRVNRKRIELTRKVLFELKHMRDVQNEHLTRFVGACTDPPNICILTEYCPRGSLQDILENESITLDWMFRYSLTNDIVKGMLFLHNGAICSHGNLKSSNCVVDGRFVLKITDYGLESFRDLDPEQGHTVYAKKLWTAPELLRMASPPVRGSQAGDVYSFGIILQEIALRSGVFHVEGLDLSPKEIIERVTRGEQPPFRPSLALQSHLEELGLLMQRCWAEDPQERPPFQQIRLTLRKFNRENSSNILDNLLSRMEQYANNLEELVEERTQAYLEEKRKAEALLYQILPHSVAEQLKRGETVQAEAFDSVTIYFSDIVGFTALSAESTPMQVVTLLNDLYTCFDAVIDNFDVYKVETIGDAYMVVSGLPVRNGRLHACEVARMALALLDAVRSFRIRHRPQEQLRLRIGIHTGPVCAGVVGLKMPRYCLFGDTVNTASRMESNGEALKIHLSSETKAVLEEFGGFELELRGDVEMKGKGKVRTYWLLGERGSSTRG
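HEK293 cells stably expressing human Npr1 and cGMP GloSensor pGS-40F, loaded 2 h with 2% GloSensor reagent, given compound 30 min at room temperature. Luminescence read before and 20 min after 0.1 nM hNppA.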
HEK293 tox: kills HEK 293 cells. HEK 293 viability, ATP luminescence (CellTiter-Glo), 48-72 h. Potency, µM (highest dose often 115 µM), for inactives: at the top dose activity change, negative = cytotoxicity, hits mostly inhibitors. 6.6% of 94,000 active; also: nearly all actives have a fitted effect of over 60% in size
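HEK 293 seeded at 250 cells/well receive compound via pintool. After 48 or 72 hr at 37 degree Celsius, 5% CO2 and 95% humidity, CellTiter-Glo is dispensed and luminescence read following 10 min at room temperature.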
NIH3T3 tox: NIH 3T3 cell cytotoxicity | NIH 3T3 viability, CellTiter-Glo ATP luminescence, 48-72 h | Potency, µM (series often up to 96.7 µM), inactives show at the highest dose activity change, negative = cytotoxicity, actives largely listed as inhibitors | 4.3% of 94,000 active | AID 1345082; also: nearly all actives have a fitted effect of over 55% in size
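Cytotoxicity is measured as loss of cellular ATP: NIH 3T3 cells (400/well) are exposed to compound for 48 or 72 hr at 37 °C, then CellTiter-Glo luminescence is imaged after 10 min at room temperature.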
GPT2 inh: GPT2 alanine aminotransferase inhibition; Q8TD30; Recombinant GPT2, coupled pyruvate oxidase/HRP Amplex Red fluorescence; Potency, µM (top dose mostly 57.7 µM), without a hit: top-dose activity change, negative = inhibition, usual class: inhibitors; 0.25% of 100,000 active; AID 1671188; also: nearly all actives have a fitted effect of over 60% in size
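Recombinant GPT2 (10ng/uL) with 250uM a-KG and 2mM L-alanine, 30 min at room temperature, in HEPES pH 7.5 buffer. Pyruvate detected by pyruvate oxidase/HRP/Amplex Red fluorescence after 30 min in the dark; AOA (50uM) as positive control.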
FLuc inh: Photinus pyralis luciferase inhibition. AID 1347043. purified P. pyralis luciferase, luminescence, biochemical. Potency, µM (highest dose often 115 µM), most hits filed as inhibitors. P08659. 2.5% of 76,000 active; also: nearly all actives have a fitted effect of over 65% in size
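Luminescence read by CCD imaging after purified firefly luciferase (10nM final) was added to substrate buffer holding 10uM D-luciferin and 10uM ATP, pH 7.5, pre-dosed with compound.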
* = called active by the depositor; i = inactive; ? = inconclusive; . = not tested or not shown; [ ] = another dose, or the depositor's remark. Unless noted, calls follow the shape of the dose curve; as a rule, active = well fitted curve in the direction sought with a large enough effect; inconclusive = small, poorly fitted or top-dose-only effect, or another doubt; inactive = no such curve, though single readings can be large; an effect the other way counts as inactive or inconclusive. % is scaled to controls: 0 for no effect and ±100 for the full control effect; potency is read from the fitted curve at half-maximal effect.

SMILES	hNpr1 antagonist	HEK293 tox	NIH3T3 tox	GPT2 inh	FLuc inh
Cn1nc2n(c1=O)CCN(S(=O)(=O)c1ccc3c(c1)CCCC3)CC2	0.0%	-10.0%	-3.8%	-8.9%	i
O=C(c1cccc(O)c1)N1CCc2c(n(CCOc3ccccc3)n(-c3ccccc3)c2=O)C1	-8.5%	-14.5%	22.4µM*	-9.9%	i
CCC(=O)N1Cc2ccccc2CC2(CCN(Cc3cccnc3)C2)C1 (stereo unspecified)	.	-9.6%	-10.7%	i	.
Cc1ccccc1CN1CCc2c(n(Cc3ccccc3)n(-c3ccccc3)c2=O)C1	-21.4%[70.6 µM]	89.1µM*	89.1µM*	-5.8%[88.5 µM]	i
O=C(NC[C@H]1Cn2c(-c3ccc4c(c3)OCO4)cnc2CO1)Nc1ccccc1	-25.5%[70.6 µM]	?	?	3.8%[88.5 µM]	?
Cc1ccccc1-c1cc(-c2c(C)noc2C)cc2c1C(=O)N(C)C2	-0.6%[70.6 µM]	?	?	-14.7%[88.5 µM]	i
O=C1NC2(CCN(Cc3ccccc3C(F)(F)F)CC2)COc2ccccc21	0.0%	-2.6%	i	i	i
O=C(NCc1ccc(F)cc1)c1ccc2oc(-c3ccncc3)nc2c1	.	?	-19.0%	0.3%	.
CC(=O)N1CCC2(CC1)OC(=O)N(Cc1ccccc1F)C2(C)c1ccccc1 (stereo unspecified)	-1.6%[70.6 µM]	-2.9%[172 µM]	35.5µM*	-2.8%[88.5 µM]	i
CN(C)CCNC(=O)C(C)(C)Oc1nn(CCOc2ccccc2)c2ccccc12	-14.6%[70.6 µM]	89.1µM*	25.1µM*	-13.0%[88.5 µM]	i
COc1cccc(CNC(=O)c2ccc3c(c2)N(C(=O)c2ccc(F)cc2)CC3)c1	-11.0%	?	?	-37.9%	i
O=C1c2cnc(-c3cncnc3)nc2OCCN1c1cccc(C(F)(F)F)c1	-0.5%[70.6 µM]	-15.2%[172 µM]	39.8µM*	i	i
Cc1nn2c(c1-c1cccnc1N1CCOCC1)N(Cc1ccccc1F)CCC2	-18.1%[70.6 µM]	?	?	1.9%[88.5 µM]	i
O=C(NCc1ccncc1)c1nc2c(o1)CCN(Cc1nccs1)CC2	-15.7%[70.6 µM]	?	-22.0%[138 µM]	-21.1%[88.5 µM]	i
CCc1nc2c(c(-c3ccc(O)cc3)n1)CCN(Cc1ccc(OC)cc1)CC2	-17.8%	-11.7%	-24.4%	i	i
CC1=C[C@@H](CC#N)[C@H](C(C)C)C[C@H]1CC(=O)NCc1ccc(F)cc1	1.4%[70.6 µM]	89.1µM*	?	-5.6%[88.5 µM]	i
CSc1ccc(NC(=O)c2cc(-c3ccc[nH]3)n[nH]2)cc1	-2.3%	-24.8%	-10.1%	i	4.47µM*
CC(Oc1cccc(Cl)c1)C(=O)Nc1ccc2c(N3CCOCC3)ncnc2c1 (stereo unspecified)	-24.3%	44.7µM*	?	?	i
COc1ccc([C@H]2C[C@@H](O)[C@@H](O)[C@@H]2NC(=O)Nc2ccc(C(F)(F)F)cc2)cc1	?	?	25.1µM*	0.3%[88.5 µM]	i
Cc1ccc(C)c(C(=O)NCCn2ccn3nc(-c4cc(C)ccc4C)cc3c2=O)c1	-12.5%	39.8µM*	?	i	i
Cc1cnc(CC2CCN(S(=O)(=O)c3cccs3)C2)n1CC1CC1 (stereo unspecified)	2.8%	?	-9.5%	i	i
CC(=O)Oc1c(-c2ccc(NC(=O)c3ccco3)cc2)c(C2CC2)nn1-c1cccc(C)c1	-4.0%	?	?	?	i
Cc1cc(F)ccc1NC(=O)c1cc(-c2ccc[nH]2)n[nH]1	1.0%	?	-17.6%	-0.3%	39.8µM*
COC(=O)[C@@H]1Cc2c([nH]c3ccccc23)[C@H]2C[C@@H](NCCN3CCOCC3)C[C@@H](c3ccc(OC(F)(F)F)cc3)N21	4.6%	25.1µM*	22.4µM*	i	i
Cc1ccc(C2=NC3(CCN(C(=O)CCc4ccccc4)CC3)ON2)cc1	-3.5%	-24.2%	-21.7%	i	i
SMILES	hNpr1 antagonist	HEK293 tox	NIH3T3 tox	GPT2 inh	FLuc inh
COc1ccc(OCc2nc(C3CN(C(=O)Cc4c[nH]c5ccccc45)C3)no2)cc1	?	44.7µM*	?	i	i
O=C(NCCN1CCOCC1)c1nc2sccn2c1-c1cccnc1	.	i	-5.7%[138 µM]	i	.
COc1cccc(N2C(=O)NC(=NC3CCCC3)C23CCN(Cc2ccc(F)cc2)C3)c1 (stereo unspecified)	.	?	?	i	.
O=C(Nc1cccnc1)[C@@H]1C[C@@H](c2ccc(F)cc2)N(Cc2ccccc2)C1	?	?	79.4µM*	-4.7%[88.5 µM]	i
COCCNC(=O)[C@H]1C[C@H](Oc2ccccc2)CN1C(=O)c1ccc(F)cc1	10.2%	3.6%	0.0%	?	i
COc1ccc(NC(=O)c2cc(-c3ccc[nH]3)n[nH]2)cc1F	5.1%	5.1%	1.5%	i	15.8µM*
Cc1ccccc1[C@H]1C[C@@H](O)[C@@H](O)[C@@H]1NS(=O)(=O)c1ccc(C(F)(F)F)cc1	-3.6%[70.6 µM]	100µM*	-25.5%[174 µM]	-9.6%[88.5 µM]	i
CCOC(=O)[C@@H]1[C@@H](OC)C(=O)N(C(C)C)C12CCN(C(=O)c1csc(-c3cccs3)n1)CC2	.	?	-29.5%	.	.
CNC(=O)c1cc(C2CC2)nc2onc(C3CCN(C(=O)N(C)C)CC3)c12	.	-5.1%[172 µM]	4.9%[138 µM]	.	.
CN(Cc1ccc(Oc2ncccn2)cc1)CC1CCN(CCc2ccc(F)cc2)CC1	6.4%	?	50.1µM*	-3.7%	i
COc1ccc(F)cc1-c1ccc(CN2CCC(NC(=O)c3cccc(Cl)c3)C2)cc1 (stereo unspecified)	.	22.4µM*	22.4µM*	.	.
COc1cccc(CNC(=O)CNC(=O)c2cccc(-c3ccc(C(F)(F)F)cc3)c2)c1	.	22.4µM*	?	0.7%	.
CN(C)CCN(C)[C@H]1[C@H](O)C[C@@H]2CC(C)(C)OC[C@]21O	.	?	-5.9%[46.1 µM]	-7.6%[27.3 µM]	.
CC1(c2ccccc2)N(Cc2ccccc2F)C(=O)OC12CCN(C(=O)c1cccc(C#N)c1)CC2 (stereo unspecified)	2.4%	-13.2%	7.08µM*	-13.4%	i
Cc1cccc(-c2cccc(CN3CCCC(C(=O)N4CCN(C)CC4)C3)c2)c1 (stereo unspecified)	.	25.1µM*	?	-5.5%	.
